For one sequence, binding signal results are on record in PMC7862700, “An all-to-all approach to the identification of sequence-specific readers for epigenetic DNA modifications on cytosine”.

Common to all, as to test: DAPPL (digital affinity profiling via proximity ligation, sequencing); 10 mM Tris-HCl pH 7.5, 50 mM NaCl, 1 mM DTT, 4% glycerol, room temperature, 30 min; GST-TFs on glutathione beads, 16-mer random dsDNA library, 0.1% formaldehyde crosslink after washing; high values mean tight binding
Details in all cases: protein: recombinant; tags: N-terminal GST; dsDNA, one strand shown

The target of one assay is T1, FLI1 (Homo sapiens, UniProt Q01543 1-452).
T1 sequence: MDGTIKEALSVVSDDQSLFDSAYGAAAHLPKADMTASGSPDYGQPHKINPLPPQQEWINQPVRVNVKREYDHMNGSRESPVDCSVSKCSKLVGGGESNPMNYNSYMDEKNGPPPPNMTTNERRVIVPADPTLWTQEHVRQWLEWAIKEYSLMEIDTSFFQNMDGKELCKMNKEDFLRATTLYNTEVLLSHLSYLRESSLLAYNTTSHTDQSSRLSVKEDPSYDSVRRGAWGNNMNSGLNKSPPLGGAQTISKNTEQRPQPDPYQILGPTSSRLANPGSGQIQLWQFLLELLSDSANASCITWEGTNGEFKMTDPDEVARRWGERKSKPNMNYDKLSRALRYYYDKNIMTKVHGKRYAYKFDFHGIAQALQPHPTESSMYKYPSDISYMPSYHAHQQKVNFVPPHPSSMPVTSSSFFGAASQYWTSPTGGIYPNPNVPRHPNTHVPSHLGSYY
In outline: (§1)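 After expression in yeast as GST fusions, human transcription factors were bound to glutathione beads, DNA-barcoded and mixed with a tag-only sample. The pools were incubated with 200 nmole of a 16-mer random double-stranded DNA library in Tris/NaCl/DTT/glycerol buffer (30 min, room temperature), washed and crosslinked with 0.1% formaldehyde. Proximity ligation with BsaI/T4 ligase ran for 1 h at 37 °C, before PCR amplification and sequencing on an Illumina NextSeq500. Binding signal is a hexamer's read frequency for a factor divided by its frequency for the tag-only sample.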

The next assay has as its target T2, ELK1 (Homo sapiens, UniProt P19419 1-428).
T2 sequence: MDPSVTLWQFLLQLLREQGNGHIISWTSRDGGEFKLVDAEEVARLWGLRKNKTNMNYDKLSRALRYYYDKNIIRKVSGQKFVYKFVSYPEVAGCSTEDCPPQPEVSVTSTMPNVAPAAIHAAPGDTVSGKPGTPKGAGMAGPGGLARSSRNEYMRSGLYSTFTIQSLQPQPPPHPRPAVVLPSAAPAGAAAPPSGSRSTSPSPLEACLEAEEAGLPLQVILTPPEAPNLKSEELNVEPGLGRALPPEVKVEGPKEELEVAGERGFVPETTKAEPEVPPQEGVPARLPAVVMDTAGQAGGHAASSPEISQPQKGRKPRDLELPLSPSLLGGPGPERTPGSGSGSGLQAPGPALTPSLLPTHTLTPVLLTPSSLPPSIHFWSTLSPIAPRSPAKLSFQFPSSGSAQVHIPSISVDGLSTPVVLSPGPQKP
A digest of the protocol: as §1

The target of the next assay is T3, GABPA (Homo sapiens, UniProt Q06546 1-454).
T3 sequence: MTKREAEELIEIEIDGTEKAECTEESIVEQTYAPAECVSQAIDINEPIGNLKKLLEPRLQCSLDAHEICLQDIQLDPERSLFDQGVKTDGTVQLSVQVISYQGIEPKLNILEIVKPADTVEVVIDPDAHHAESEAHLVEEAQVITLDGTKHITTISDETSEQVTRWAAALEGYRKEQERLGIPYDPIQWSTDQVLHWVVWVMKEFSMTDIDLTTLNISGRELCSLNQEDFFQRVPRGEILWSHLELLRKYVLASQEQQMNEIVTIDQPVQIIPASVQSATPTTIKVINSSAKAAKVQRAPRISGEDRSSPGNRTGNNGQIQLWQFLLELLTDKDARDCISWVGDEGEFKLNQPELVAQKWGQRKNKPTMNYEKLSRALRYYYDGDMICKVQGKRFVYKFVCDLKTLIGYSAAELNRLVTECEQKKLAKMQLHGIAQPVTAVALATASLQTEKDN
In outline: as §1

In the next assay the target is T4, ERG (Homo sapiens, UniProt P11308 1-479).
T4 sequence: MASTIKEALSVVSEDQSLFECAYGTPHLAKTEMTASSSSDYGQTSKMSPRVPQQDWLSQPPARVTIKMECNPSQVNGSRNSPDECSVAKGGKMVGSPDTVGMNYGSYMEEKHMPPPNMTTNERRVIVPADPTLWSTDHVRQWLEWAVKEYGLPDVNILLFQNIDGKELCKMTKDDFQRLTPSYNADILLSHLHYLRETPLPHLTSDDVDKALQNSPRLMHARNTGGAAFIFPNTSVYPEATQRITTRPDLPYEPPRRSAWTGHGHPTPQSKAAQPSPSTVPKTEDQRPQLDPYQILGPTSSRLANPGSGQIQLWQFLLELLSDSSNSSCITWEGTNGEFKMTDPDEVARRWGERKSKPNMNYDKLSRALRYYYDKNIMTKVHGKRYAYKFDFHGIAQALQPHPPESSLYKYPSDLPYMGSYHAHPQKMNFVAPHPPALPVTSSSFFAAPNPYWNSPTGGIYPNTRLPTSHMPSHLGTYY
A digest of the protocol: as §1

In the next assay the target is ELF1 (Homo sapiens, UniProt P32519 1-619). A digest of the protocol: as §1
The next assay addresses T5, EHF (Homo sapiens, UniProt Q9NZC4 1-300).
T5 sequence: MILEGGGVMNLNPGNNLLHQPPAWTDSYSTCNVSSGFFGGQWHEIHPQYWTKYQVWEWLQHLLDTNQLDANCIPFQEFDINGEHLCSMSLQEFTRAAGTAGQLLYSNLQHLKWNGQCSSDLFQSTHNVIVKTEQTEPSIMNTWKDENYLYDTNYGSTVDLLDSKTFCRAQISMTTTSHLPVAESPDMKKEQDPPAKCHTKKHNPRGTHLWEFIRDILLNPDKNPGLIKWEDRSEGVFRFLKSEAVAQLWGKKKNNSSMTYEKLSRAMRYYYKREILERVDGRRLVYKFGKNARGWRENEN
In outline: as §1

A further assay deals with SPI1 (Homo sapiens, UniProt P17947 1-270). A digest of the protocol: as §1
A further assay has as its target SPIB (Homo sapiens, UniProt Q01892 1-262). A digest of the protocol:
as §1

The next assay concerns the target T6, ELK3 (Homo sapiens, UniProt P41970 1-407).
T6 sequence: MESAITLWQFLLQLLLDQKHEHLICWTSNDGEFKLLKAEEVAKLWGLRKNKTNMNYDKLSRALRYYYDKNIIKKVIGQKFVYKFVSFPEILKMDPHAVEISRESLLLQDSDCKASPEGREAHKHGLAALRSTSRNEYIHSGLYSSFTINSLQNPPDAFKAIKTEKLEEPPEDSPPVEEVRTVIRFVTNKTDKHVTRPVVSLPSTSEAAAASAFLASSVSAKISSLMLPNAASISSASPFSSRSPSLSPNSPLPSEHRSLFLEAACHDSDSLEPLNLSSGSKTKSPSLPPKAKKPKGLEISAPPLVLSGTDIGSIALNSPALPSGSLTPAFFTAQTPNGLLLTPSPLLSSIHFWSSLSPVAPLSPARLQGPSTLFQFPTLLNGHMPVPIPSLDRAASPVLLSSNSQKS
In outline:
as §1

The target in a further assay is T7, FEV (Homo sapiens, UniProt Q99581 1-238).
T7 sequence: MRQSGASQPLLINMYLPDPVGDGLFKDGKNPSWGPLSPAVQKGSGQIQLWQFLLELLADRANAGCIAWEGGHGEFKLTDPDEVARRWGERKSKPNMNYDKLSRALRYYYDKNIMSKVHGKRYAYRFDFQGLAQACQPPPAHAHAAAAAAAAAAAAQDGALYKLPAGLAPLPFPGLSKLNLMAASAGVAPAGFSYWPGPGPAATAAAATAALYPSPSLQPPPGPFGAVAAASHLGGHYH
In outline:
as §1

Another assay concerns the target ETV5 (Homo sapiens, UniProt P41161 1-510). In outline:
as §1

For another assay, the target named is T8, SPIC (Homo sapiens, UniProt Q8N5J4 1-248).
T8 sequence: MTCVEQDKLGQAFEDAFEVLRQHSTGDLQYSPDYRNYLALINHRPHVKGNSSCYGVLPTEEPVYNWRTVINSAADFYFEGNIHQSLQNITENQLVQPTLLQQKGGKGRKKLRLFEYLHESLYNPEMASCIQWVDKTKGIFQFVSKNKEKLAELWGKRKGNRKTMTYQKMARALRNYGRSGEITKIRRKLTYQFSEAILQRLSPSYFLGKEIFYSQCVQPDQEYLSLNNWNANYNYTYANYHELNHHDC
A digest of the protocol:
as §1

The target of the next assay is ELF4 (Homo sapiens, UniProt Q99607 1-663). In outline:
as §1

A further assay has as its target ETV1 (Homo sapiens, UniProt P50549 1-477). A digest of the protocol: as §1
In the next assay the target is T9, ERF (Homo sapiens, UniProt P50548 1-548).
T9 sequence: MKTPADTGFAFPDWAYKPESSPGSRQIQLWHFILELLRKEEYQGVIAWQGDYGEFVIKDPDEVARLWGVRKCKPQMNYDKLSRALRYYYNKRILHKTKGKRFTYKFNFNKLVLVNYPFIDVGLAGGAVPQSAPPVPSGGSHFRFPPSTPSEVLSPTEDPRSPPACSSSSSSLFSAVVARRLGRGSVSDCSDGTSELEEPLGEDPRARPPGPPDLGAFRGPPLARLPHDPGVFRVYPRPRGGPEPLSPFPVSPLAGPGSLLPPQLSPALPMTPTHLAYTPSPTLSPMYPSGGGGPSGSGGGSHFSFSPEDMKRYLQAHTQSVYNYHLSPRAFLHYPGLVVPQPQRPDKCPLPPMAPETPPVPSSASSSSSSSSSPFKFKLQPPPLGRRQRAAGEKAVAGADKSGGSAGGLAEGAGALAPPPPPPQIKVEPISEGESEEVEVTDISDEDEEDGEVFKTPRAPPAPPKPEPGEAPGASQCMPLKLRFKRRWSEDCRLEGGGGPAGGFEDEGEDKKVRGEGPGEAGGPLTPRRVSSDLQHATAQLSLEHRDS
In outline:
as §1

For another assay, the target named is T10, ETV3L (Homo sapiens, UniProt Q6ZN32 1-361).
T10 sequence: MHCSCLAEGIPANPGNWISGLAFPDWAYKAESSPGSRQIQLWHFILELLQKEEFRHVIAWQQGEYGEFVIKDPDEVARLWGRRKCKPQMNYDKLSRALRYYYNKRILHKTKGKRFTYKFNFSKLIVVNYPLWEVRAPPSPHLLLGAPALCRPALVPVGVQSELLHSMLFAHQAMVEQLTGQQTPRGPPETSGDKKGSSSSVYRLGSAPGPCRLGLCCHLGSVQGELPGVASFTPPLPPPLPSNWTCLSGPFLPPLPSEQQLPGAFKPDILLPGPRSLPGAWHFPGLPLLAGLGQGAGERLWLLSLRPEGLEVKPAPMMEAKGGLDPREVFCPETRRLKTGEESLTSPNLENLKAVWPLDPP
In outline: as §1

Another assay concerns the target T11, ETS2 (Homo sapiens, UniProt P15036 1-469).
T11 sequence: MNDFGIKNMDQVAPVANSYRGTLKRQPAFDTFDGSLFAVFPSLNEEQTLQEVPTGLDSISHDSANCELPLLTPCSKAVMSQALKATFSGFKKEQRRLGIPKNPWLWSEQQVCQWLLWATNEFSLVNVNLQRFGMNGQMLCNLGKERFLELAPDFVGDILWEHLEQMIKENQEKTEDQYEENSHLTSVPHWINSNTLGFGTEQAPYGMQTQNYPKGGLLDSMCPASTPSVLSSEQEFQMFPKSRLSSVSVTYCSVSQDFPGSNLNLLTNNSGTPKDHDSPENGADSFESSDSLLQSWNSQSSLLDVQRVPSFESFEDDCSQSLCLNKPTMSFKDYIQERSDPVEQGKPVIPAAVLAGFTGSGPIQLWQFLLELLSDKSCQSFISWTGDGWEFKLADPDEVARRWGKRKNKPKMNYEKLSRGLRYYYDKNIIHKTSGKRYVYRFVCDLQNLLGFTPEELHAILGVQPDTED
A digest of the protocol: as §1

The next assay deals with T12, ELF5 (Homo sapiens, UniProt Q9UKW6-2 1-255).
T12 sequence: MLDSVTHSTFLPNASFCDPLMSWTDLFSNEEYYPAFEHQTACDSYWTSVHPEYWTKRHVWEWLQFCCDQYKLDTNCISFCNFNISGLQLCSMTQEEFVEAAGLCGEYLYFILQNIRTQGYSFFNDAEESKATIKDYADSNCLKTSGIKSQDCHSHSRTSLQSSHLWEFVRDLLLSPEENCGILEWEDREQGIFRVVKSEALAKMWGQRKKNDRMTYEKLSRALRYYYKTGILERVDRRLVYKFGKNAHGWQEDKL
In outline:
as §1

The target of another assay is T13, ETV3 (Homo sapiens, UniProt P41162-2 1-143).
T13 sequence: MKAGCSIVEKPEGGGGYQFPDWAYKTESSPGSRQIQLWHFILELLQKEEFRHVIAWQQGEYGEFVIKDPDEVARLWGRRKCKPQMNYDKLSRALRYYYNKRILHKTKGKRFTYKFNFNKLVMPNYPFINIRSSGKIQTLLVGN
In outline:
as §1

In a further assay the target is ETV6 (Homo sapiens, UniProt P41212 1-452). A digest of the protocol:
as §1

ETV5, sequence (P41161 whole entry): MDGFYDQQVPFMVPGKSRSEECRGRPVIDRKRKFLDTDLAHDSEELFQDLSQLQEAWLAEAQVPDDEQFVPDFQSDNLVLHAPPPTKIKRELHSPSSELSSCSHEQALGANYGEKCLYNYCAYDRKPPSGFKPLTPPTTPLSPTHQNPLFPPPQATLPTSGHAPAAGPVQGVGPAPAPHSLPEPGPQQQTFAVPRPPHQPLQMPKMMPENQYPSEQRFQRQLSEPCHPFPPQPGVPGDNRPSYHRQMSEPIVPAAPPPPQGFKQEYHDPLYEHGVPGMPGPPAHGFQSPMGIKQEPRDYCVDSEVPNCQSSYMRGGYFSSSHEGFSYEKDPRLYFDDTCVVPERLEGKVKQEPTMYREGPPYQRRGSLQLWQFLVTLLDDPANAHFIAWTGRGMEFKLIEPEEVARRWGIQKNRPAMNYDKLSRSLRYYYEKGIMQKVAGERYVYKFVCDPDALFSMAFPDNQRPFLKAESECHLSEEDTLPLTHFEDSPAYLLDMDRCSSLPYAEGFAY
ETV6, sequence (P41212 whole entry): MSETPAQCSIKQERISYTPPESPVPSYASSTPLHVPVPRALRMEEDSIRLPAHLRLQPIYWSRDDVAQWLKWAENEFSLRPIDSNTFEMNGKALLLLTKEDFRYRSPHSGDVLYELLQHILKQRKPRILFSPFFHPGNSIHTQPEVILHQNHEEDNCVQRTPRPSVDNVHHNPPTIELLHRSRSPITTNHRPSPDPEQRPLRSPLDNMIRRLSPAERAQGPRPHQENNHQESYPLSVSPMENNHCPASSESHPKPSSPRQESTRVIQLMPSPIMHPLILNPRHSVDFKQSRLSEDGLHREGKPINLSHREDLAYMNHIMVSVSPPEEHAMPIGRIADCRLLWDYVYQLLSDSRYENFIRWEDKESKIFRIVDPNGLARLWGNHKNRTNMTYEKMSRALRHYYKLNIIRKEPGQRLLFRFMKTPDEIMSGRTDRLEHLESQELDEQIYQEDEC
ELF1, sequence (P32519 whole entry): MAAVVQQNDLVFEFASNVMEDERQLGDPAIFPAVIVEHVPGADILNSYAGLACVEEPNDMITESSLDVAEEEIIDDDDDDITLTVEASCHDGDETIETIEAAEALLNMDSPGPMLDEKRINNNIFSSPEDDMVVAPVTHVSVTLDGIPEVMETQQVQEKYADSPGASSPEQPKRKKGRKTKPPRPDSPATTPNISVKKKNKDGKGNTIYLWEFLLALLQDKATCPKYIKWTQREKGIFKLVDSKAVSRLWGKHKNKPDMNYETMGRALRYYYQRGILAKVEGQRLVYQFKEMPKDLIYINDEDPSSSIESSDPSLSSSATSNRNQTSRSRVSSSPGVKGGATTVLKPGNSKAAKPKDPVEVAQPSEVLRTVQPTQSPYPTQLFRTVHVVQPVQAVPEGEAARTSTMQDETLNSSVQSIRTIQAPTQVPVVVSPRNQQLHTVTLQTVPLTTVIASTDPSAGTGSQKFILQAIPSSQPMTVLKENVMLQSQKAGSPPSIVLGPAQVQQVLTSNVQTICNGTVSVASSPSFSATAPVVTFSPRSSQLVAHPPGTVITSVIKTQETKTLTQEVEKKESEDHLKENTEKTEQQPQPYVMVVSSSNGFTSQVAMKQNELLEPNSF
SPIB, sequence (Q01892 whole entry): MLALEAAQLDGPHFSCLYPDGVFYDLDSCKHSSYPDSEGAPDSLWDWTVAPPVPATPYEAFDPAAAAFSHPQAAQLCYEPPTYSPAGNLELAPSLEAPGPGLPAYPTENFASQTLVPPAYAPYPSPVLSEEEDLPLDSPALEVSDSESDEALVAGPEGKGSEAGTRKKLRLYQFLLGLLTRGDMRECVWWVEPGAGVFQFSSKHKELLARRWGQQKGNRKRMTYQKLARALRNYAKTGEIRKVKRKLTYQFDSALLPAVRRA
ETV1, sequence (P50549 whole entry): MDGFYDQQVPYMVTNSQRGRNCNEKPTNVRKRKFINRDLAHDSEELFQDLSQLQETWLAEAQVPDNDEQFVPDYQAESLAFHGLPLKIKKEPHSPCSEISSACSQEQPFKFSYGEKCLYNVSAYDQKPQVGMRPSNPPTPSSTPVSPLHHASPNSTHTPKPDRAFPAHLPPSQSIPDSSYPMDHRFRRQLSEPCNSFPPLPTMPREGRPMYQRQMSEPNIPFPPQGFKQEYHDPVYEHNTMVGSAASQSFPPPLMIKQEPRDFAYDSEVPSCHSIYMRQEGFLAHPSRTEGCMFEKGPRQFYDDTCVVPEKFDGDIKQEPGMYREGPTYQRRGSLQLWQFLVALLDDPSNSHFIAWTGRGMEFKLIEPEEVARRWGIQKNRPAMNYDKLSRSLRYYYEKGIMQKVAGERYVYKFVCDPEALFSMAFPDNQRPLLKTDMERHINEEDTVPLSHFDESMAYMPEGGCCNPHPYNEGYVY
ELF4, sequence (Q99607 whole entry): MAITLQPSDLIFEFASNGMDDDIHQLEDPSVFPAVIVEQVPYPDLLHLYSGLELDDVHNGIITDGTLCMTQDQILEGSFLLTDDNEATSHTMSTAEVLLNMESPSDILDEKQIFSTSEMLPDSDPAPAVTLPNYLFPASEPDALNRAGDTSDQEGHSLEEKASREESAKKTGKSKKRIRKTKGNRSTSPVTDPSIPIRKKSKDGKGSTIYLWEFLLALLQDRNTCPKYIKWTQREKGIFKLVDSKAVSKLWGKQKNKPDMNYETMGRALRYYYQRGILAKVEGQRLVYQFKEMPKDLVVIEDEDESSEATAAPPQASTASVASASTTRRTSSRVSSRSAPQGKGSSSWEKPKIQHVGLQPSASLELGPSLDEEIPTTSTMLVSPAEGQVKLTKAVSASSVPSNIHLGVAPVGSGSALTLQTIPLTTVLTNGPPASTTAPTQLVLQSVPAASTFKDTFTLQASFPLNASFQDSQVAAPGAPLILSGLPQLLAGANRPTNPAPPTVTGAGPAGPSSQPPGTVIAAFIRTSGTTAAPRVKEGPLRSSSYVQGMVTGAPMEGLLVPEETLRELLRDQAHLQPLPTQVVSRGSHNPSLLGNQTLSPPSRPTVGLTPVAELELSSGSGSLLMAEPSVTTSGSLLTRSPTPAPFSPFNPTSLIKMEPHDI

For TTGGTC, the binding signal with FLI1 was 1.16 fold enrichment (6-mer frequency, TF over GST control); with ELK1, 1.17 fold enrichment (6-mer frequency, TF over GST control); with GABPA, 1.11 fold enrichment (6-mer frequency, TF over GST control); in the assay with ERG it was 1.06 fold enrichment (6-mer frequency, TF over GST control); with ELF1, 1.15 fold enrichment (6-mer frequency, TF over GST control); in the assay with EHF it was 1.14 fold enrichment (6-mer frequency, TF over GST control). For the same sequence, the binding signal in the assay with SPI1 is 1.08 fold enrichment (6-mer frequency, TF over GST control); with SPIB it was 1.05 fold enrichment (6-mer frequency, TF over GST control); with ELK3 it was 1.11 fold enrichment (6-mer frequency, TF over GST control); with FEV it was 1.04 fold enrichment (6-mer frequency, TF over GST control); with ETV5, 1.1 fold enrichment (6-mer frequency, TF over GST control); with SPIC it was 1.12 fold enrichment (6-mer frequency, TF over GST control). Besides, the binding signal is 1.13 fold enrichment (6-mer frequency, TF over GST control) in the assay with ELF4; 1.17 fold enrichment (6-mer frequency, TF over GST control) in the assay with ETV1; 1.08 fold enrichment (6-mer frequency, TF over GST control) with ERF; 1.08 fold enrichment (6-mer frequency, TF over GST control) with ETV3L; 1.1 fold enrichment (6-mer frequency, TF over GST control) with ETS2; 1.04 fold enrichment (6-mer frequency, TF over GST control) with ELF5. The binding signal is 1.05 fold enrichment (6-mer frequency, TF over GST control) with ETV3 and 1.06 fold enrichment (6-mer frequency, TF over GST control) in the assay with ETV6.
